SMILES strings stand for the structures. “And” between values parts separate entries of the source, which are not always exact repeats. Equal entries are not always repeated. Screen size: about 190,000 compounds; about 6,900 (3.6%) were called active. Rule as the data show it: active = inhibition above about 50%; inactive = the rest. The entries come from a sample that favours actives as a whole. More than one record can exist for a structure, and the calls need not agree.

Huntingtin (Homo sapiens), sequence (P42858 whole entry, looked up, stated change not applied): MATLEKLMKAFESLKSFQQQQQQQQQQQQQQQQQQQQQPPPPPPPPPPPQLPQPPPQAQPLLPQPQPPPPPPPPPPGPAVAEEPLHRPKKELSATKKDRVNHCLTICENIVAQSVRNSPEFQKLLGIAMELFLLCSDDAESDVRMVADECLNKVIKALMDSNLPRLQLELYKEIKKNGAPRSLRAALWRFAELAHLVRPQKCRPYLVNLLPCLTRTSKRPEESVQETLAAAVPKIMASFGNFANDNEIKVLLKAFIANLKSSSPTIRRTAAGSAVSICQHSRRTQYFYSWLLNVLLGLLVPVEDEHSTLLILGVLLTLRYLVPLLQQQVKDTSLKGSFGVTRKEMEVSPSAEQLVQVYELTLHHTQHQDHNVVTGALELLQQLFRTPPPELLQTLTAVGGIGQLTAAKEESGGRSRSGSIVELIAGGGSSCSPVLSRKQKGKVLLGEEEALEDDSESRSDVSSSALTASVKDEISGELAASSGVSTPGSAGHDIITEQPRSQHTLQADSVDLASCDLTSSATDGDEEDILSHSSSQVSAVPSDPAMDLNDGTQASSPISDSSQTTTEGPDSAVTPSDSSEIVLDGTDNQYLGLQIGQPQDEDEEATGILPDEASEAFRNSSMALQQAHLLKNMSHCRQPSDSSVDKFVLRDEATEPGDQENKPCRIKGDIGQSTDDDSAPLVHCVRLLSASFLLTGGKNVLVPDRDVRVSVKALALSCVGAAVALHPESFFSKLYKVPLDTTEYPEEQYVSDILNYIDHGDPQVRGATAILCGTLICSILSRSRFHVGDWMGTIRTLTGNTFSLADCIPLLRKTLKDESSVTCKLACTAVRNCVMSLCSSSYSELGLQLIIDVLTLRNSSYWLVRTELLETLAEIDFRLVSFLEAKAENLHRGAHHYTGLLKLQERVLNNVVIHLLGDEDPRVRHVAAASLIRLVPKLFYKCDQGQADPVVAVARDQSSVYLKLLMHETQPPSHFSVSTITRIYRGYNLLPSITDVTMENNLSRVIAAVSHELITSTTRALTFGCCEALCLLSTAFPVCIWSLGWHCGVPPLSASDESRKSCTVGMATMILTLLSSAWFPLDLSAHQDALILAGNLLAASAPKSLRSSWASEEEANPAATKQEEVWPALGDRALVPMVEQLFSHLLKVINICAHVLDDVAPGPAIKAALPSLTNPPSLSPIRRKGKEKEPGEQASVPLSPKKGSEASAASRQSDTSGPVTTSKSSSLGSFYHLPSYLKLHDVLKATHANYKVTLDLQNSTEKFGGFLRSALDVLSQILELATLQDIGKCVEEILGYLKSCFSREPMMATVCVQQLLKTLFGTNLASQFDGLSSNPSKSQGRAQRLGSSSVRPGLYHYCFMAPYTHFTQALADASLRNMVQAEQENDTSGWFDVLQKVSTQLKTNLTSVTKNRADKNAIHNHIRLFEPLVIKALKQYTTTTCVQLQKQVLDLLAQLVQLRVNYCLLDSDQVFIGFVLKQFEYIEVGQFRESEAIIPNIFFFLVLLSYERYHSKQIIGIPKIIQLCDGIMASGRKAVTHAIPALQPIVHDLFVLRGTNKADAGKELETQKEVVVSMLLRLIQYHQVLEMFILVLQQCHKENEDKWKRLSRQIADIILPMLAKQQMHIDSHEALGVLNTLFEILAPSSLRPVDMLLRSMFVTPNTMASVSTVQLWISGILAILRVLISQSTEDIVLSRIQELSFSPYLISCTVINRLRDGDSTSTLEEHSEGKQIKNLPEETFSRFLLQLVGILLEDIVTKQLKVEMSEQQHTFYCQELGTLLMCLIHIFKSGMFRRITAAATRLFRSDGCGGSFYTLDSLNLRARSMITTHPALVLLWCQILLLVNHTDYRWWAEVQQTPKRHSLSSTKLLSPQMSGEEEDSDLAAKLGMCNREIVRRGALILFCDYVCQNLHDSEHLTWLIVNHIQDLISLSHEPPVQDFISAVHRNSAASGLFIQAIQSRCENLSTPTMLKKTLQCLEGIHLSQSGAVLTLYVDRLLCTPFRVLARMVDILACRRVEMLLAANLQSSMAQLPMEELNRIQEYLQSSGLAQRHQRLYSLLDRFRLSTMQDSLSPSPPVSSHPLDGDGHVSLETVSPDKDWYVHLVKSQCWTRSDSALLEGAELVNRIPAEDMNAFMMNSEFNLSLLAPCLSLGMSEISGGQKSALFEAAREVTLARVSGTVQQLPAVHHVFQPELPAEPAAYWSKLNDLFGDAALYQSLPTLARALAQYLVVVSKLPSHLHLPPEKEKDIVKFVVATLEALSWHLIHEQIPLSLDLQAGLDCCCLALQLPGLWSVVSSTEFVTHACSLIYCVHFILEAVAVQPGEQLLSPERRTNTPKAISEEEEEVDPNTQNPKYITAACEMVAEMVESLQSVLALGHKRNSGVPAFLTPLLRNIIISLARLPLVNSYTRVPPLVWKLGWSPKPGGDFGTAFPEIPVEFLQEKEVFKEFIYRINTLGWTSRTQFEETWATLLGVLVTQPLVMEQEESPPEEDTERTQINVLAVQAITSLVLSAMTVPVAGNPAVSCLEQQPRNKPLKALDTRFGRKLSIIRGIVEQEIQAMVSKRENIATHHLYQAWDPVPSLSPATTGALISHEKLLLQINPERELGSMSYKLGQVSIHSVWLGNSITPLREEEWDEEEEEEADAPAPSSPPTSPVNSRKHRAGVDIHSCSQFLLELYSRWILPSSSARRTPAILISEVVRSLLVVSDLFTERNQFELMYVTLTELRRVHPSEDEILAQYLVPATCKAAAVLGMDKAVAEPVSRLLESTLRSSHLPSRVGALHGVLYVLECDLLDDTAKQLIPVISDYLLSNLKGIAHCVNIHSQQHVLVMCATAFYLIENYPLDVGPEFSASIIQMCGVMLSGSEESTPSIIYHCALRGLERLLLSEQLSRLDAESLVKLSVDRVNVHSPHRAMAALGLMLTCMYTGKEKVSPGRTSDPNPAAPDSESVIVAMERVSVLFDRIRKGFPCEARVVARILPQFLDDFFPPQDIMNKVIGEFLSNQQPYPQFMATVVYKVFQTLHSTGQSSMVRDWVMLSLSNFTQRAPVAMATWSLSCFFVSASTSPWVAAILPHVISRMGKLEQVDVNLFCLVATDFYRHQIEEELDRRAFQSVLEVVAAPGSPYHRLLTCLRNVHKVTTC

This assay concerns the target Huntingtin (Homo sapiens) (UniProt P42858). Kind of assay: mutant huntingtin-calmodulin interaction inhibitors – biochemical, AlphaScreen, primary screen (AID 1671202).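 Also: 0% = both proteins with DMSO and 100% = one protein alone.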 Conditions: AlphaScreen His-mHTT/GST-CaM binding, luminescence; at 15 µM, stronger effect = higher value.
Broadly, the inhibition is the relative decrease from the control value, in per cent. Regarding `O=C(CSc1nc2[nH]ncc2c(=O)n1-c1ccccc1)c1ccc(Cl)c(Cl)c1`, the inhibition is 48% (inactive).

On to `COc1cc(CN2CCCN(C)CC2)c([N+](=O)[O-])cc1OC`, for which the inhibition is -0.1% (inactive). With `CCn1nccc1C(=O)N1CC2CC(NC(=O)c3cccs3)C1C2` (stereo unspecified) the figure was 1.26% (inactive). With `O=C(c1cccs1)N1CC(c2nc(-c3ncccn3)no2)C1` the figure was -5.2% (inactive); with `NNc1nc2sc3c(c2c(=O)n1Cc1ccccc1)CCCC3`, 79.8% (active). With `O=C(NCCc1ccccc1)c1cc2n(n1)CCCN(Cc1ccc(F)cc1)C2=O` the figure was 3.53% (inactive); with `O=C1CCN(Cc2ccccc2)CCN1[C@H](CSc1ccccc1)c1ccccc1`, 98.8% (active). For the compound `CC(C)(c1ccccc1)c1ccc(OCC(=O)Nc2ncn[nH]2)cc1`, the inhibition was 16% (inactive). On to `O=C(Nc1cccc(Cl)c1)C1CCCN(c2nccnc2Oc2ccccc2)C1` (stereo unspecified), for which the inhibition was -9.65% (inactive). With `CCCn1cnc2c1c(=O)n(CC)c(=O)n2-c1ccc(C)cc1`, the inhibition was 0.6% (inactive). With `COc1cccc(C=C2Oc3c(ccc(O)c3CN(C)Cc3ccccc3)C2=O)c1OC`, the inhibition was 93.1% (active). For `Cc1[nH]c2ccccc2c1C(NS(=O)(=O)c1ccccc1)C(Cl)(Cl)Cl` (stereo unspecified) the value was 30% (inactive); for `Nc1cc(C2CCN(C(=O)Nc3cc(Cl)cc(Cl)c3)CC2)no1`, 1.32% (inactive); for `COc1ccc(OC)c(NC(=O)c2c(NCc3ccc(C)o3)sc3c2CCC3)c1`, 7.9% (inactive). For `Cc1ccc2c(c1)C(c1ccc(F)cc1)N(C(=O)c1c(F)cccc1Cl)CC(=O)N2` (stereo unspecified) the value was 22% (inactive). In the case of `COc1ccc(C)cc1NC(=O)C1CN(C(=O)c2ccncc2)CC12CCCCC2` (stereo unspecified), the inhibition was 41.7% (inactive). With `COc1ccc(C2NC(c3ccc(OC)c(OC)c3)C(C)C(=O)C2C)cc1OC` (stereo unspecified) the figure was 10% (inactive); with `COc1ccc(C(=O)CSc2nc(N)cc(=O)[nH]2)cc1[N+](=O)[O-]`, 3.7% (inactive); with `O=C(c1ccc2c(c1)OCO2)N1CCOCC1`, 1% (inactive). With `CCS(=O)(=O)N1CCCC(OCc2nc(CCOC)no2)C1` (stereo unspecified), the inhibition is -8.91% (inactive).

As for `Cc1ccnc(N2CCCC(C(=O)NCCc3ccc(Cl)cc3)C2)n1` (stereo unspecified), the inhibition is 7.6% (inactive). With `Cn1cc(CCN2CCN(C(=O)c3ccc(C(F)(F)F)cc3)CC2)c2cccnc21` the figure was 54.6% (active); with `O=C1OC(c2cccc(Br)c2)=N/C1=C\c1ccc(I)cc1`, 5% (inactive). With `CCOc1ccccc1C1CC(c2ccccc2)Nc2nc(N)nn21` (stereo unspecified) the figure was 18.6% (inactive); with `CCN1CCN(c2ncc3c(n2)CCN(Cc2cc(OC)c(OC)cc2OC)C3)CC1`, 23.9% (inactive); with `CC(=O)Nc1c(C)ccc(S(=O)(=O)N2CCCCC2)c1C`, 2.7% (inactive). With `Cc1cccc(C(=O)NCCC2CCN(C(=O)Nc3cccc(Cl)c3)CC2)c1` the figure was -18.9% (inactive). On to `COc1ccc(-c2noc(C3CCN(CC(=O)Nc4ccc(C)c(F)c4)CC3)n2)cc1`, for which the inhibition was -6.73% (inactive). With `O=C(N1CCOCC1)[n+]1ccc(/C=C/c2ccc(Cl)cc2)cc1` the figure was 8% (inactive); with `O=c1[nH]c2ccc(S(=O)(=O)Nc3ccc(OC(F)(F)F)cc3)cc2o1`, 0% (inactive); with `CCOc1ccc(NC(=O)c2ccc(F)c(S(=O)(=O)NC3CCCCCC3)c2)cc1`, 11% (inactive). As to `CCCC(=O)N1CCC2(C1)C(=O)Nc1ccccc12` (stereo unspecified), the inhibition was 0.5% (inactive). With `O=C(CCc1ccccc1)NCc1cccnc1-c1ccccc1` the figure was -6.5% (inactive); with `O=C(c1cccc(Cl)c1)N1CCN(Cc2ccccc2)CC1`, 4.6% (inactive); with `CCOc1cc(/C=C2\C(=O)NC(=O)N(c3ccc(Br)cc3)C2=O)ccc1O`, 5% (inactive). On to `COc1cc(N)ccc1NS(=O)(=O)c1ccc(C)cc1`, for which the inhibition was 10.8% (inactive). For `O=C(Cc1ccccc1)NC(c1ccc(Cl)cc1)c1ccc2cccnc2c1O` (stereo unspecified) the value was 99% (active); for `CCOc1ccccc1NC(=O)N1CC2CN(S(=O)(=O)c3ccc(C)cc3)CC(C1)O2`, -6.22% (inactive). With `CCC(=O)N1CCN(c2nc3c(s2)CC(C(=O)Nc2cc(C)ccc2C)CC3)CC1` (stereo unspecified), the inhibition was 18.3% (inactive).

Regarding `CCC(NC(C)=O)c1cccc(Br)c1` (stereo unspecified), the inhibition was -3.8% (inactive). For `COc1cc(C=C2C(=O)c3ccccc3C2=O)ccc1OCc1ccccc1` the value was 4% (inactive); for `CCCc1ccc(OCC(=O)c2ccc(O)c(C)c2O)cc1`, 80.4% (active).

In the case of `O=C(Nc1ccc(N2CCN(Cc3ccc(F)cc3)CC2)nc1)C1CC1`, the inhibition is 5% (inactive). In the case of `CC(=O)Nc1ccc(C(=O)N2CCN(c3cccc(Cl)c3)CC2)cc1`, the inhibition was 83.1% (active). As for `O=C(NCCC1=CCCCC1)C1CCCN(Cc2nc(-c3ccncc3)no2)C1` (stereo unspecified), the inhibition is -3.8% (inactive). For `Cc1nc2n(n1)C(c1ccc(Cl)cc1)C=C(c1ccc(Cl)cc1)N2` (stereo unspecified) the value was 31% (inactive). For `COc1cc(C(c2cc3c(cc2O)OCO3)N2CCCC2)cc(OC)c1OC` (stereo unspecified) the value was 81.6% (active). For `Cc1ccccc1NC(=O)NCc1ccsc1` the value was -8.6% (inactive).

As to `COc1ccc(CCNc2nc(C)nc3sc(C)cc23)cc1OC`, the inhibition was 0% (inactive). For `CC(C)C(=O)N(C)CC(=O)N1N=C(c2ccc(F)cc2)CC1c1ccc(F)cc1` (stereo unspecified) the value was 29.5% (inactive); for `CC(C)n1c(COc2ccccc2)nc2ccccc21`, -16% (inactive); for `Cc1ccc2c(c1)C(=O)N1CCCCC1C(=O)N2CC(=O)NCCN1CCCCCC1` (stereo unspecified), 75% (active). For `Clc1ccc(-n2ncc3c(N4CCC5(CC4)OCCO5)ncnc32)cc1` the value was 7% (inactive); for `COc1ccc(NC(=O)N2CCCC2c2nc(-c3ccccc3C)no2)cc1` (stereo unspecified), 7.96% (inactive); for `O=C1OC(c2ccccc2)=C/C1=C/c1cccn1-c1cccc([N+](=O)[O-])c1`, 77% (active). Regarding `O=S(=O)(Nc1ccc(Cl)cc1F)c1c[nH]c2ncccc12`, the inhibition was 71.8% (active). For `COCC(=O)N1CCCC(c2ccnc(-c3ccccc3)n2)C1` (stereo unspecified) the value was -3.3% (inactive); for `CCOC(=O)C1CCCN(CC(O)COC2CC3CCC2(C)C3(C)C)C1` (stereo unspecified), 6.9% (inactive); for `CN(Cc1ccccc1)C(=O)c1ccc(N2CC3CC(C2)c2cccc(=O)n2C3)c([N+](=O)[O-])c1` (stereo unspecified), 9% (inactive). With `CC1(C)CC(=O)C2=C(C1)NC1=C(C(=O)c3ccccc31)C2c1ccc(OCc2ccccc2)cc1` (stereo unspecified), the inhibition is 100% (active). Regarding `Cc1ccc(CNC(=O)N2CCCC(C)(C(=O)NCc3ccccc3)C2)cc1` (stereo unspecified), the inhibition is 0.08% (inactive). For `Oc1ccc(Nc2nc(-c3ccc(Cl)cc3Cl)nc3ccccc23)cc1` the value was 37.4% (inactive).

On to `O=C(Nc1ccc(Cl)c(C(=O)O)c1)c1ncn[nH]1`, for which the inhibition was 18.5% (inactive) and 57% (active). With `CCN(CC)CCNC(=O)c1cn(C2CCCCC2)c(=O)c2c1c1ccccc1n2C` the figure was 6% (inactive); with `Cc1ccc(C(O)=C2C(=O)C(=O)N(c3ncccn3)C2c2cccc(Br)c2)cc1` (stereo unspecified), 51.6% (active); with `O=C(CCCn1cccc1)Nc1nc(-c2ccco2)cs1`, 28.4% (inactive). On to `CCOC(=O)NCCS(=O)(=O)N1CCN(c2ccc(OC)cc2)CC1`, for which the inhibition was 1.1% (inactive). With `Cc1ccc(C(=O)Nc2ccc(-n3cnnn3)c(C)c2)cc1` the figure was -6.6% (inactive). `COCCNC(=O)N1CCCC2(C1)Nc1ccccc1NC2=NCc1ccccc1` (stereo unspecified): the inhibition is 97.7% (active).

Take `O=C(c1cccc(OCC2CCCN(C(=O)c3ccccc3F)C2)c1)N1CCCCC1` (stereo unspecified): the inhibition was -4.06% (inactive). With `CC(=O)Nc1ccc(S(=O)(=O)N2CCN(C3CCCCCCC3)CC2)cc1` the figure was 2% (inactive); with `Cc1cc(N2N=NC3C(=O)N(c4ccc(F)cc4)C(=O)C32)ccc1Br` (stereo unspecified), -11.3% (inactive). With `Cc1cc([N+](=O)[O-])nn1CCCC(=O)Nc1cc(Cl)ccc1O` the figure was 2% (inactive); with `CC(=O)c1cc2c3c(c1)C1C=CCC1C(c1cccc([N+](=O)[O-])c1)N3CC1CC=CC21` (stereo unspecified), 97% (active); with `CCOc1ccc(C(=O)Nc2cc([N+](=O)[O-])ccc2C)cc1`, -0.3% (inactive).

On to `COC(=O)c1ccccc1NC(=O)N1CCc2[nH]cnc2C1c1ccncc1` (stereo unspecified), for which the inhibition was 7.22% (inactive). For the compound `O=[N+]([O-])c1ccc(CN2CC(N3CC=CC3)CS2(=O)=O)cc1` (stereo unspecified), the inhibition is -3% (inactive). As for `CCOC(=O)C1CCCN(C(=O)c2nn(-c3ccc(F)cc3)c(=O)cc2OC)C1` (stereo unspecified), the inhibition was -5.9% (inactive). For `Cc1ccc(CNC(=O)c2ccnc(N3CCNC(c4ccccc4)C3)c2)cc1` (stereo unspecified) the value was 35.5% (inactive). For `Cc1cccc(-c2cc(C3CCN(C(=O)Cc4ccsc4)CC3)[nH]n2)c1` the value was 59.9% (active); for `Cc1cc(S(=O)(=O)NCc2cccnc2)c(Cl)cc1Cl`, -3.6% (inactive).

For the compound `COc1cc(CNc2ccc(F)cc2)ccc1OCc1ccccc1`, the inhibition was 55.7% (active).

For the compound `Nc1nc(-c2cc3cc(Br)cc(Br)c3oc2=O)cs1`, the inhibition is -7% (inactive).

Consider `CCn1cc(CCNC(C)=O)c2cccnc21`, for which the inhibition is -8.1% (inactive).

Turning to `Cc1ccc(NC(=O)N2CCC3(CC2)Nc2cc(F)ccc2-n2cccc23)c(Cl)c1`, the inhibition was 31.9% (inactive). With `O=C(NCc1ccc(Cl)cc1)C1CCN(c2nccn3nc(-c4ccccc4)cc23)CC1` the figure was 52% (active); with `O=[N+]([O-])c1ccc(C=Nc2cccc(Cl)c2)cc1`, 30% (inactive). On to `O=C(c1ccc(F)cc1)N1CCC(N2CCC(C(=O)N3CCCCC3)CC2)CC1`, for which the inhibition is -3.3% (inactive). With `O=c1[nH]c(SCc2ccccc2)nnc1-c1ccccc1` the figure was -3% (inactive); with `COc1cccc(CNC(=O)CC2CCN(S(=O)(=O)c3ccc(Cl)s3)CC2)c1`, -9.77% (inactive). For `O=C1CS/C(=C(\C(Cl)=C(Cl)Cl)[N+](=O)[O-])N1c1ccc(Cl)cc1` the value was 33% (inactive).

(Values after PubChem BioAssay AID1671202 (University of Kansas High Throughput Screening Laboratory, 2021).)
